Bioassay records as filed in PubChem BioAssay.
DT40 TDP1 CPT: DT40-hTDP1 cell growth loss with CPT; chicken DT40 Tdp1-/-;hTDP1 cells + 20 nM CPT, ATP luminescence, 48 h; Potency, µM (top dose mostly 46.2 µM), for the others: at the top dose activity change, negative = growth inhibition, most hits filed as inhibitors; 12% of 420,000 active; AID 686979; further: potency means the concentration at half of the fitted maximal effect; nearly all actives have a fitted effect of over 55% in size
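Cell growth measured by CellTiter-Glo luminescence after a minimum 48 h, 37 C compound exposure with 20 nM CPT in Tdp1-knockout DT40 cells stably expressing hTDP1, seeded 400/well; qHTS titration format.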
IL-1B inflam inh: blocks inflammasome-driven IL-1 beta release; 4.7% of 360,000 active; activity change, % at 57.5 µM; THP-1 LPS/ATP IL-1B secretion, AlphaLISA, 16 h; active compounds read low; AID 743279; in the data active means activity change below about -50%; inconclusive means mostly about -30% to -49%
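THP-1 cells pretreated 1 hr with compounds (up to 57.5 uM final), then stimulated with LPS (250 ng/mL final) plus ATP (1.25 mM final); secreted IL-1B measured by AlphaLISA after 16 hr, decreased signal indicating inhibition.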
HT1080 IDH1KD tx: kills HT-1080 cells with IDH1 knockdown | HT-1080 IDH1 knockdown viability, ATP luminescence, 48 h | Potency, µM (titrated, usually from 46.1 µM), without a hit: at the highest dose activity, negative = toxicity, actives largely listed as cytotoxic | 2% of 360,000 active | AID 686971;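 further: potency means the concentration at half of the fitted maximal effect; 0% = DMSO wells and -100% = cell-free medium wells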
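In this qHTS, HT-1080 cells depleted of IDH1 are exposed for 48 h at 37 °C to compound titrations. Toxicity is scored from CellTiter-Glo luminescence, with DMSO as full viability and medium alone as none.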
HT1080-NT tox: kills 2HG-producing HT-1080-NT fibrosarcoma cells; Potency, µM (top dose mostly 46.1 µM), without a hit: at the highest dose activity, negative = less viability, most hits filed as cytotoxic; AID 686970; HT-1080-NT fibrosarcoma viability, CellTiter-Glo ATP luminescence, 48 h; 1.6% of 360,000 active;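 further: NT is the 2HG producing partner of a matched IDH1 knockdown line; potency means the concentration at half of the fitted maximal effect; 0% = DMSO-treated cells and -100% = media-only wells without cells; nearly all actives have a fitted effect of over 55% in size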
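750 cells/well, RPMI + 5% FBS; 2 h settle, compound pin-transfer, 48 h at 37 degrees C. CellTiter-Glo 10 min RT, luminescence. Normalized to DMSO and media-only wells.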
ALOX12 inh: inhibitors of human 12S-lipoxygenase ALOX12. Potency, µM (top dose mostly 108 µM), for the others: at the top dose activity change, negative = inhibition, usual class: inhibitors. 1.1% of 580,000 active. AID 1671190. P18054. purified 12hLO, xylenol orange hydroperoxide absorbance; further: potency means the concentration at half of the fitted maximal effect
Target sequence (P18054 whole entry, looked up): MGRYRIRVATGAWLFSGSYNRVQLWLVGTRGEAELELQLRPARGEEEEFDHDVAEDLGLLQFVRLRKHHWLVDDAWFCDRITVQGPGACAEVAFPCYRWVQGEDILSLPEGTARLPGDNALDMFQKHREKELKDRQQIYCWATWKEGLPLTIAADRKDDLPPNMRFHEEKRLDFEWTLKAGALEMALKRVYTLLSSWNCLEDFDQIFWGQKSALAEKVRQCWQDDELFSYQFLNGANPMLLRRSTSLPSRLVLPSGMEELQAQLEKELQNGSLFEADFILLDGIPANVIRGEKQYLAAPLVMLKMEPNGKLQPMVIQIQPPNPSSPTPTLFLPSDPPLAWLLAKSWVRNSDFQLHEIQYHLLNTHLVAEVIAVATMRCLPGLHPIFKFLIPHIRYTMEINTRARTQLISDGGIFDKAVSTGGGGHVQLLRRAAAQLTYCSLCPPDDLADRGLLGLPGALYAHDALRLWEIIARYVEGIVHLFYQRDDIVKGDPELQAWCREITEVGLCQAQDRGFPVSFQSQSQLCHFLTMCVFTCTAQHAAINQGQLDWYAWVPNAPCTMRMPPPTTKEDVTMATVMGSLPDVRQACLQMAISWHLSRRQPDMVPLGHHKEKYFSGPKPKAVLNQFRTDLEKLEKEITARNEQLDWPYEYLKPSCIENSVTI
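Hydroperoxide product was detected by ferrous iron/xylenol orange as the 573 to 405 nm absorbance ratio. Arachidonic acid at 40 uM (final) was turned over for 30 min at room temperature by 150 nM human 12hLO, pH 7.0 Hepes buffer, after 15 min compound preincubation.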
DT40 TDP1 no CPT: qHTS for Inhibitors of human tyrosyl-DNA phosphodiesterase 1 (TDP1): qHTS in cells in absence of CPT; DT40 Tdp1-/- hTDP1 cells, no CPT, ATP luminescence, 48 h; Potency, µM (titrated, usually from 46.2 µM), without a hit: at the top dose activity change, negative = growth inhibition, actives largely listed as inhibitors; 15% of 420,000 active; further: potency means the concentration at half of the fitted maximal effect; nearly all actives have a fitted effect of over 55% in size
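DT40 Tdp1-/-;hTDP1 cells, no CPT (DMSO vehicle only), 400 cells/well; compounds pin-transferred; ≥48 hr, 37 °C; CellTiter-Glo 30 min RT dark, luminescence read.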
Starred values were filed as active, the others as inactive; i = inactive; ? = inconclusive; / = no result given; [ ] = another dose, or the depositor's remark. This is one part of a sample in which hits are shown more often than they occur. Unless noted, the call rests on the fitted dose curve; in most records, active means well fitted curve in the direction sought with a large enough effect; inconclusive means small, poorly fitted or top-dose-only effect, or another doubt; inactive means no such curve, though single readings can be large; an effect the other way counts as inactive or inconclusive. Unless noted, on the % scale 0 is the no-effect control and ±100 the full control effect.

SMILES | DT40 TDP1 CPT | IL-1B inflam inh | HT1080 IDH1KD tx | HT1080-NT tox | ALOX12 inh | DT40 TDP1 no CPT
CCc1ccc(NC(=O)CCn2c(=O)c3cccn3c3ccccc32)cc1 | 23µM* | 50 | ? | ? | 29% | 18µM*
CC(C)C[C@H](NC(=O)c1nc[nH]c1C(=O)N[C@@H](CC(C)C)C(=O)OC(C)(C)C)C(=O)OCc1ccccc1 | ? | 0 | ? | ? | 74% | ?
COc1ccc(/C=N/NC(=O)c2ccn[nH]2)cc1COc1ccc(Cl)cc1Cl | ? | -79* | 3%[9.24 µM] | ? | 1% | ?
CCCn1c(C(CO)Nc2nc(-c3cccc(Br)c3)cs2)nc2ccccc21 (stereo not drawn) | ? | -57* | -26% | ? | ? | ?
O=C(NCCSCc1ccco1)Nc1cccc(Cl)c1 | ? | ? | -4% | -9% | ? | ?
O=C(NCC1CCCN1S(=O)(=O)c1cccs1)C(=O)Nc1ccccc1F (stereo not drawn) | ? | 8 | -3% | -2% | -16% | ?
CO/N=C\CC(=O)Nc1ccc(Oc2ccccc2)cc1 | 1.5µM* | 81 | ? | ? | -14% | 1.3µM*
CCCNC(=O)NC(=O)CN(C)CC(=O)Nc1ccccc1CC | / | / | / | / | 22% | /
COc1cc2c(NC3CCN(C(C)C)CC3)nc(N3CCCN(C)CC3)nc2cc1OCCOCCN(C)C | 7.1µM* | / | / | / | / | 14µM*
CC(C)(C)OC(=O)C[C@@H]1C/C=C\C[C@@H](CC(=O)N(CCO)Cc2ccccc2)C(=O)N[C@@H](c2ccccc2)COC1=O | ? | 0 | 1% | -2% | -8% | 23µM*
COCC(O)CNC(=O)COc1ccc2c(=O)c(-c3ccc(Cl)cc3)c(C)oc2c1 (stereo not drawn) | / | / | / | / | -3% | /
O=C(Cc1ccccc1F)Nc1ccc(SC(F)F)cc1 | ? | -55* | -5% | -3% | 0% | ?
CCN(CC)CCOc1nnc(-c2ccc(OC)cc2)c2ccccc12 | ? | -4 | 1% | -14% | 0% | ?
COc1ccc(N2CCN(C(=O)Cc3coc4ccc(C)cc34)CC2)cc1 | 18µM* | / | / | / | -21% | ?
COc1cc(C(=O)c2cc3c(cc2C)OCO3)cc(OC)c1OC | 0.023µM* | 79 | ? | ? | 3% | 0.023µM*
COc1ccc(C(=O)NCC(=O)OCc2ncc(-c3ccccc3)o2)cc1 | / | / | / | / | -2% | /
COc1ccc(/C=C\c2onc(C)c2S(=O)(=O)N2CCC(C(=O)Nc3cccc(C)c3C)CC2)cc1 | ? | / | / | / | 0% | -14%
COC(=O)c1c(N)sc(C(=O)N2CCOCC2)c1C | -1% | 44 | -1% | 1% | 380% | -12%
COc1ccccc1CN(C)C(=O)Cn1c(=O)n(C)c2ccccc21 | / | / | / | / | -27% | /
CCOC(=O)C1CCCCN1C(=O)c1oc2c(Cl)cc(C)cc2c1C (stereo not drawn) | ? | i | -8% | -1% | 240% | ?
CC(C)(C)c1ccc(/C=C2\Oc3cc(O)ccc3C2=O)cc1 | 21µM* | -74* | ? | ? | -7% | ?
Cc1nn(Cc2ccc(Cl)cc2Cl)c(C)c1NC(=O)CCl | 15µM* | -101* | ? | ? | 0% | 13µM*
CCc1ccc(N2CCn3c2nc2c3c(=O)n(Cc3ccc(F)cc3)c(=O)n2C)cc1 | 2% | / | / | / | -15% | -10%
CC1=C(C(=O)Nc2cccc(C(F)(F)F)c2)C2(CCCCCC2)OC1=O | 16µM* | / | / | / | -24% | ?
NC(N)=Nc1ccc(C=C2C=Cc3ccccc32)cc1 | 9.2µM* | -68* | ? | -11% | ? | 9.2µM*
SMILES | DT40 TDP1 CPT | IL-1B inflam inh | HT1080 IDH1KD tx | HT1080-NT tox | ALOX12 inh | DT40 TDP1 no CPT
CCC(C(=O)NC1CCCC1)n1c(-c2ccnc3ccccc23)nc2ccccc21 (stereo not drawn) | ? | -59* | -17% | -11% | -5% | ?
N#Cc1ccc(C23CC4(C2)[C@H](CN(Cc2ccc(-c5ccccc5)cc2)[C@@H]4c2ccccc2)C3c2ccc(Cl)nc2)cc1 (stereo partly drawn) | ? | 23 | 3% | -2% | -29% | ?
Cc1c(Cc2ccc3c(c2)OCO3)sc(NC(=O)C(C)(C)C)c1C#N | 18µM* | 14 | -23% | -7% | -14% | 8.2µM*
Cc1cccc2cc(CN(Cc3ccccc3)C(=O)c3cccc(F)c3)c(Cl)nc12 | 29µM* | -8 | -2% | -26% | -5% | ?
Cc1cc(Cl)ccc1NC(=S)NC1CCCC1 | ? | -9 | 5% | 5% | ? | 21µM*
CCCCc1c(-c2ccccc2OC)ncn1CCc1cccc(OC)c1 | 15µM* | -69* | 16µM* | 18µM* | ? | 18µM*
COc1cc2c3c(c1)c(C1=NC(=S)NC1=O)c(O)n3C(C)(C)C=C2C | -26% | -16 | 25% | 11% | 0% | -13%
COc1cc(NC(=O)C2=C(N3CCOCC3)/C(=C\c3ccc(N(C)C)cc3)CCC2)cc(OC)c1OC | 7.3µM* | 0 | 29µM* | ? | -27% | 2.9µM*
C=CCNc1oc(-c2cccc(Cl)c2)nc1C#N | / | / | / | / | -3% | /
CCOc1ncnc2c1[nH]c1ccccc12 | ? | ? | -17% | -21% | 2% | ?
C=C(C)Cn1c(NCCCCCC)nc2c1c(=O)[nH]c(=O)n2C | / | / | / | / | -46% | /
Cc1ccc(C(=O)c2ccccc2C(=O)OCC(=O)Nc2ccc(SC(F)F)cc2)cc1 | ? | -26 | ? | -16% | -22% | 18µM*
O=C1OCCC1NC(=S)Nc1cccc2ccccc12 (stereo not drawn) | / | / | / | / | 5% | /
CC1=NOC(=O)/C1=C\c1ccc(-c2ccc(Br)cc2)o1 | 13µM* | -99* | ? | ? | 45µM* | 12µM*
O=C(NNc1c2ccccc2nc2ccccc12)c1ccccc1O | ? | -12 | ? | ? | -15% | 21µM*
O=c1c(-c2ccc(F)cc2)nc2cncnc2n1Cc1ccccc1 | ? | / | / | / | -5% | 16µM*
Cn1ccnc1SCC(=O)Nc1cccc(C(F)(F)F)c1 | -2% | -4 | 17% | -7% | 12% | 0%
Cc1nc2ccc(NC(=O)c3cccc(S(=O)(=O)N4CC(C)OC(C)C4)c3)cc2s1 (stereo not drawn) | 7.3µM* | 11 | -8% | -5% | 0% | 12µM*
COc1ccc(NC(=O)CCn2nc(-c3ccc(C)cc3)c3ccccc3c2=O)cc1C(N)=O | / | / | / | / | -22% | /
COc1ccccc1/C=C/c1nc(C#N)c(NCCCn2ccnc2)o1 | / | / | / | / | 16% | /
